According to the supplement of paper PMC12808144:

Test system: Mel-DCC-11-R
Test: cell viability relative to DMSO control (fraction of DMSO control); higher = less cytotoxic, active = 0.8 or less
Conditions: 1 µM; 120 h; vemurafenib co-treatment 0 µM
Method: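 Same 315-drug TargetMol library at 1 µM in duplicate, 120 h, ATPlite luminescence normalised to DMSO controls, on the vemurafenib-resistant subline Mel-DCC-11-R cultured alone or with 8 µM vemurafenib co-treatment (Mel-DCC-11-R + V).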

Row | SMILES | cell viability
1 | Cc1coc2c1C(=O)C(=O)c1c-2ccc2c(C)cccc12 [Tanshinone I] | 1.03 (inactive)
2 | Cl.N=C1CCCN1Cc1[nH]c(=O)[nH]c(=O)c1Cl [Tipiracil hydrochloride] | 0.816 (inactive)
3 | Cc1ccc(NC(=O)c2ccc(CN3CCN(C)CC3)cc2)cc1Nc1nccc(-c2cccnc2)n1 [Imatinib] | 0.978 (inactive)
4 | CCN1CCN(Cc2ccc(Nc3ncc(F)c(-c4cc(F)c5nc(C)n(C(C)C)c5c4)n3)nc2)CC1.CS(=O)(=O)O [abemaciclib mesylate] | 1.8 (inactive)
5 | CN(C)C/C=C/C(=O)Nc1cc2c(Nc3ccc(F)c(Cl)c3)ncnc2cc1O[C@H]1CCOC1.O=C(O)/C=C\C(=O)O.O=C(O)/C=C\C(=O)O [Afatinib Dimaleate] | 1.03 (inactive)
6 | N#Cc1ccc(C(c2ccc(C#N)cc2)n2cncn2)cc1 [Letrozole] | 1.08 (inactive)
7 | Cl.N=C1CCCN1Cc1[nH]c(=O)[nH]c(=O)c1Cl.O=c1[nH]c(=O)n([C@H]2C[C@H](O)[C@@H](CO)O2)cc1C(F)(F)F.O=c1[nH]c(=O)n([C@H]2C[C@H](O)[C@@H](CO)O2)cc1C(F)(F)F | 1.23 (inactive)
8 | Oc1ccc(/C=C/c2cc(O)cc(O)c2)cc1 [Resveratrol] | 0.914 (inactive)
9 | Nc1c2ccccc2nc2ccccc12 [Aminacrine] | 1.26 (inactive)
10 | C#Cc1cccc(Nc2ncnc3cc(OCCOC)c(OCCOC)cc23)c1 [Erlotinib] | 1.03 (inactive)
11 | CO[C@H]1C(=O)[C@]2(C)[C@@H](OC)C[C@H]3OC[C@@]3(OC(C)=O)[C@H]2[C@H](OC(=O)c2ccccc2)[C@]2(O)C[C@H](OC(=O)[C@H](O)[C@@H](NC(=O)OC(C)(C)C)c3ccccc3)C(C)=C1C2(C)C [Cabazitaxel] | 1.04 (inactive)
12 | COc1cc([C@@H]2c3cc4c(cc3[C@@H](O[C@@H]3O[C@@H]5CO[C@@H](C)O[C@H]5[C@H](O)[C@H]3O)C3COC(=O)C32)OCO4)cc(OC)c1O (stereo not given in full) [Etoposide] | 1.26 (inactive)
13 | C[C@]12CC[C@@H]3c4ccc(O)cc4C[C@@H](CCCCCCCCCS(=O)CCCC(F)(F)C(F)(F)F)[C@H]3[C@@H]1CC[C@@H]2O (stereo not given in full) [Fulvestrant] | 0.987 (inactive)
14 | CC(C)C[C@@H](NC(=O)[C@H](O)[C@@H](N)Cc1ccccc1)C(=O)O.Cl [Bestatin hydrochloride] | 0.993 (inactive)
15 | CS(=O)(=O)CCNCc1ccc(-c2ccc3ncnc(Nc4ccc(OCc5cccc(F)c5)c(Cl)c4)c3c2)o1.Cc1ccc(S(=O)(=O)O)cc1.Cc1ccc(S(=O)(=O)O)cc1 [Lapatinib Ditosylate] | 1.27 (inactive)
16 | CNC(=O)c1cc(Oc2ccc(NC(=O)Nc3ccc(Cl)c(C(F)(F)F)c3)cc2)ccn1 [Sorafenib] | 0.898 (inactive)
17 | COc1cccc2c1C(=O)c1c(O)c3c(c(O)c1C2=O)C[C@@](O)(C(=O)CO)C[C@@H]3O[C@H]1C[C@H](N)[C@H](O[C@H]2CCCCO2)[C@H](C)O1 [Pirarubicin] | 0.233 (active)
18 | O=c1c(-c2ccc(O)cc2)coc2cc(O)cc(O)c12 [Genistein] | 0.984 (inactive)
19 | O=C(NC(Cc1cc(=O)[nH]c2ccccc12)C(=O)O)c1ccc(Cl)cc1 (stereo not given) [Rebamipide] | 0.995 (inactive)
20 | CC[C@@H]1C(=O)N(C)c2cnc(Nc3ccc(C(=O)N[C@H]4CC[C@H](N5CCN(CC6CC6)CC5)CC4)cc3OC)nc2N1C(C)C [Volasertib] | 1 (inactive)

Same assay, conditions: 1 µM; 120 h; vemurafenib co-treatment 8 µM

Row | SMILES | cell viability
21 | Cc1coc2c1C(=O)C(=O)c1c-2ccc2c(C)cccc12 [Tanshinone I] | 0.825 (inactive)
22 | Cl.N=C1CCCN1Cc1[nH]c(=O)[nH]c(=O)c1Cl [Tipiracil hydrochloride] | 0.877 (inactive)
23 | Cc1ccc(NC(=O)c2ccc(CN3CCN(C)CC3)cc2)cc1Nc1nccc(-c2cccnc2)n1 [Imatinib] | 1.1 (inactive)
24 | CCN1CCN(Cc2ccc(Nc3ncc(F)c(-c4cc(F)c5nc(C)n(C(C)C)c5c4)n3)nc2)CC1.CS(=O)(=O)O [abemaciclib mesylate] | 0.723 (active)
25 | CN(C)C/C=C/C(=O)Nc1cc2c(Nc3ccc(F)c(Cl)c3)ncnc2cc1O[C@H]1CCOC1.O=C(O)/C=C\C(=O)O.O=C(O)/C=C\C(=O)O [Afatinib Dimaleate] | 0.766 (active)
26 | N#Cc1ccc(C(c2ccc(C#N)cc2)n2cncn2)cc1 [Letrozole] | 1.06 (inactive)
27 | Cl.N=C1CCCN1Cc1[nH]c(=O)[nH]c(=O)c1Cl.O=c1[nH]c(=O)n([C@H]2C[C@H](O)[C@@H](CO)O2)cc1C(F)(F)F.O=c1[nH]c(=O)n([C@H]2C[C@H](O)[C@@H](CO)O2)cc1C(F)(F)F | 1.1 (inactive)
28 | Oc1ccc(/C=C/c2cc(O)cc(O)c2)cc1 [Resveratrol] | 1.16 (inactive)
29 | Nc1c2ccccc2nc2ccccc12 [Aminacrine] | 1.2 (inactive)
30 | C#Cc1cccc(Nc2ncnc3cc(OCCOC)c(OCCOC)cc23)c1 [Erlotinib] | 0.732 (active)
31 | CO[C@H]1C(=O)[C@]2(C)[C@@H](OC)C[C@H]3OC[C@@]3(OC(C)=O)[C@H]2[C@H](OC(=O)c2ccccc2)[C@]2(O)C[C@H](OC(=O)[C@H](O)[C@@H](NC(=O)OC(C)(C)C)c3ccccc3)C(C)=C1C2(C)C [Cabazitaxel] | 0.565 (active)
32 | COc1cc([C@@H]2c3cc4c(cc3[C@@H](O[C@@H]3O[C@@H]5CO[C@@H](C)O[C@H]5[C@H](O)[C@H]3O)C3COC(=O)C32)OCO4)cc(OC)c1O (stereo not given in full) [Etoposide] | 0.859 (inactive)
33 | C[C@]12CC[C@@H]3c4ccc(O)cc4C[C@@H](CCCCCCCCCS(=O)CCCC(F)(F)C(F)(F)F)[C@H]3[C@@H]1CC[C@@H]2O (stereo not given in full) [Fulvestrant] | 0.809 (inactive)
34 | CC(C)C[C@@H](NC(=O)[C@H](O)[C@@H](N)Cc1ccccc1)C(=O)O.Cl [Bestatin hydrochloride] | 1.14 (inactive)
35 | CS(=O)(=O)CCNCc1ccc(-c2ccc3ncnc(Nc4ccc(OCc5cccc(F)c5)c(Cl)c4)c3c2)o1.Cc1ccc(S(=O)(=O)O)cc1.Cc1ccc(S(=O)(=O)O)cc1 [Lapatinib Ditosylate] | 0.885 (inactive)
36 | CNC(=O)c1cc(Oc2ccc(NC(=O)Nc3ccc(Cl)c(C(F)(F)F)c3)cc2)ccn1 [Sorafenib] | 1.2 (inactive)
37 | COc1cccc2c1C(=O)c1c(O)c3c(c(O)c1C2=O)C[C@@](O)(C(=O)CO)C[C@@H]3O[C@H]1C[C@H](N)[C@H](O[C@H]2CCCCO2)[C@H](C)O1 [Pirarubicin] | 0.0504 (active)
38 | O=c1c(-c2ccc(O)cc2)coc2cc(O)cc(O)c12 [Genistein] | 1.02 (inactive)
39 | O=C(NC(Cc1cc(=O)[nH]c2ccccc12)C(=O)O)c1ccc(Cl)cc1 (stereo not given) [Rebamipide] | 1.24 (inactive)
40 | CC[C@@H]1C(=O)N(C)c2cnc(Nc3ccc(C(=O)N[C@H]4CC[C@H](N5CCN(CC6CC6)CC5)CC4)cc3OC)nc2N1C(C)C [Volasertib] | 0.664 (active)
